# Results taken from PubChem BioAssay (Tox21).
# “And” between values parts separate entries of the source, which are not always exact repeats. Equal entries are not always repeated. Inconclusive results are not listed. Where a call stands in place of a potency, no number is given. The source made the active and inactive calls. Calls come from the whole dose curve; as a rule, active = well fitted cell-killing curve with a large enough effect in the repeat runs; inconclusive = weak or mixed curves, or effect the other way; inactive = no such curve, though single readings can be large or run the other way.
# Experiment: qHTS assay for identifying genotoxic compounds that show differential cytotoxicity against isogenic chicken DT40 cell lines with known DNA damage response pathways - wild type cell line (AID 743012); note: nearly all actives have a fitted effect of over 60% in size
# Details: DT40 wild type chicken cells viability, CellTiter-Glo, 40 h; series mostly up to 68.4 µM
# Text: U.S. Tox21 Program National Center for Advancing Translational Sciences [NCATS] NIH Chemical Genomics Center [NCGC] U.S. Environmental Protection Agency [EPA] National Institutes of Environmental Health Sciences [NIEHS] National Toxicology Program [NTP] U.S. Food and Drug Administration [FDA] Tox21 Assay Overview: DNA repair pathways play a critical role in cellular homeostasis by repairing DNA damage induced by endogenous processes and xenobiotics. Isogenic chicken DT40 cell lines deficient in different DNA repair pathways can be used to identify genotoxic compounds and aid in characterizing the nature of the DNA damage induced. Two DNA repair-deficient cell lines with disrupted genes, Rad54/Ku70 or Rev3, were used to screen the Tox21 10K compound library. Possible genotoxicity was based on the presence of a significant increase in cytotoxicity in one or more of the DNA repair-deficient cell lines compared to that observed in the parental DNA repair-proficient cell line. CellTiter Glo viability assay (Promega, Madison, WI) was used to measure cell viability in these cells after compound treatment. This assay includes the data from the wild type cell line.
# Tox21 Assay Protocol Summary: 300 DT40 wild type cells in 5 uL/well were dispensed into white, solid-bottom 1536-well plates using a Multidrop Combi (ThermoFisher Scientific, Waltham, MA) dispenser. After the assay plates were incubated at 37 C/5% CO2 for approximately 0.5 hour, 23 nL of compounds dissolved in DMSO, positive controls or DMSO only was transferred into the assay plate by a pintool work station (Kalypsys, San Diego, CA). The assay plates were incubated at 37 C/5% CO2 for 40 hours. After 5 uL per well of CellTiter-Glo reagent was added into each well of the assay plates, the plates were incubated for 30 min at room temperature and the luminescence intensity of the plates was measured using a ViewLux (PerkinElmer, Shelton, CT) plate reader.
# Potency is the fitted concentration of half-maximal effect.
row,SMILES,Potency
1,CCN(CC)CCOCCOC(=O)C(CC)(CC)c1ccccc1,3.35 µM (active)
2,CC1=C(/C=C/C(C)=C/C=C/C(C)=C/C=C/C=C(C)/C=C/C=C(C)/C=C/C2=C(C)C(=O)CCC2(C)C)C(C)(C)CCC1=O,inactive
3,CC(=O)Oc1c(C)cc(OCC(O)CNC(C)C)c(C)c1C (stereo not given),inactive
4,CCCN(CC)C(CC)C(=O)Nc1c(C)cccc1C (stereo not given),inactive
5,CCCCCCCCCCCCCCCCCC(=O)OC[C@@H](O)[C@H]1OC[C@H](O)[C@H]1O,inactive
6,O=C(O)c1ccc(NC(=O)[C@H](Cc2ccc(O)cc2)NC(=O)c2ccccc2)cc1,inactive
7,Clc1ccc(COC(Cn2ccnc2)c2ccc(Cl)cc2Cl)c(Cl)c1 (stereo not given),10.1 µM (active)
8,C[C@@](Cc1ccc(O)c(O)c1)(NN)C(=O)O,29.8 µM (active)
9,COc1ccc(CNCC(O)COc2ccc3[nH]c(=O)ccc3c2)cc1OC (stereo not given),inactive
10,CCCCC(O)c1ccccc1 (stereo not given),inactive
11,COC(=O)[C@H]1[C@H]2C[C@@H]3c4[nH]c5ccccc5c4CCN3C[C@H]2C[C@@H](OC(=O)c2cc(OC)c(OC)c(OC)c2)[C@@H]1OC,1.06 µM (active) and 11.9 µM (active)
12,CCC(CN)CC(C)CCNCC(O)CNCC(C)CC(CC)CN (stereo not given),inactive
13,CCCCCCCCCCCCCCCC(=O)OC[C@@H](COP(=O)([O-])OCC[N+](C)(C)C)OC(=O)CCCCCCCCCCCCCCC,inactive
14,CCC(=O)OCC(=O)[C@@]1(OC(=O)CC)[C@@H](C)C[C@H]2[C@@H]3CCC4=CC(=O)C=C[C@]4(C)[C@@]3(F)[C@@H](O)C[C@@]21C,13.3 µM (active)
15,NCCCC[C@H](N)C(=O)O,inactive
16,CC(C)=CCC/C(C)=C/C=C/C(C)=C/C=C/C(C)=C/C=C/C=C(C)/C=C/C=C(C)/C=C/C=C(\C)CCC=C(C)C,29.8 µM (active)
17,NS(=O)(=O)c1cc2c(cc1Cl)NC(Cc1ccccc1)NS2(=O)=O (stereo not given),inactive
18,C#C[C@]1(O)CC[C@H]2[C@@H]3CCC4=CCCC[C@@H]4[C@H]3C(=C)C[C@@]21CC,13.3 µM (active)
19,C[Se]CCC(N)C(=O)O (stereo not given),inactive
20,CO/N=C(\C(=O)N[C@@H]1C(=O)N2C(C(=O)O)=C(CSc3nnnn3C)CS[C@H]12)c1csc(N)n1,inactive

row,SMILES,Potency
1,CC(C)CN(C[C@@H](OP(=O)(O)O)[C@H](Cc1ccccc1)NC(=O)O[C@H]1CCOC1)S(=O)(=O)c1ccc(N)cc1,inactive
2,N[C@@H](C(=O)N[C@@H]1C(=O)N2C(C(=O)O)=C(Cl)CC[C@H]12)c1ccccc1,inactive
3,S=C1SCN(Cc2ccccc2)CN1Cc1ccccc1,10.6 µM (active)
4,CCCCCCCN(CC)CCCC(O)c1ccc(NS(C)(=O)=O)cc1 (stereo not given),23.7 µM (active)
5,C[C@]12CC[C@@H]3c4ccc(OC(=O)c5ccccc5)cc4CC[C@H]3[C@@H]1CC[C@@H]2O,2.98 µM (active)
6,CCN1C(=O)NC(c2ccccc2)C1=O (stereo not given),inactive
7,Nc1nc2c(c(=O)[nH]1)N(C=O)C(CNc1ccc(C(=O)N[C@@H](CCC(=O)O)C(=O)O)cc1)CN2 (stereo not given in full),inactive
8,NC(Cc1ccccc1)C(=O)O (stereo not given),inactive
9,OCC(S)CS (stereo not given),16.8 µM (active)
10,CN(C)CCC=C1c2ccccc2C(C)(C)c2ccccc21,9.44 µM (active)
11,COc1cc(S(C)=O)ccc1-c1nc2ncccc2[nH]1 (stereo not given),inactive
12,CCOc1cc(-c2nccc3cc(OC)c(OC)cc23)cc(OCC)c1OCC,4.22 µM (active)
13,Cc1ncc(C[n+]2csc(CCOP(=O)(O)OP(=O)(O)O)c2C)c(N)n1,inactive
14,Cc1cccc(C)c1NC(=O)NC1=CCCN1C,inactive
15,C[C@H](CSC(=O)c1ccccc1)C(=O)N1C[C@@H](Sc2ccccc2)C[C@H]1C(=O)O,inactive
16,C[C@H](O)[C@H](O)[C@H]1CNc2nc(N)[nH]c(=O)c2N1,inactive
17,CCCCCCCCCCCCCCCCCC(=O)OCCO,inactive
18,C#CCC(Cc1cnc2nc(N)nc(N)c2n1)c1ccc(C(=O)N[C@@H](CCC(=O)O)C(=O)O)cc1 (stereo not given in full),0.0106 µM (active)
19,OCCN1CCN(CC/C=C2/c3ccccc3Sc3ccc(Cl)cc32)CC1,9.02 µM (active)
20,Cc1cc(-n2c(=O)[nH]c(=O)n(C)c2=O)ccc1Oc1ccc(S(=O)(=O)C(F)(F)F)cc1,26.6 µM (active)
